RORgamma inh = ROR gamma (mouse) transcription inhibition; Drosophila S2 Gal4-RORgamma UAS-luciferase reporter, 20 h; Potency, µM (titrated, usually from 53.6 µM), most hits filed as inhibitors; hit rate 5.4% among 310,000; AID 2551; also: nearly all actives have a fitted effect of over 60% in size
Target sequence (P51450 whole entry, looked up, the tested form may be a part): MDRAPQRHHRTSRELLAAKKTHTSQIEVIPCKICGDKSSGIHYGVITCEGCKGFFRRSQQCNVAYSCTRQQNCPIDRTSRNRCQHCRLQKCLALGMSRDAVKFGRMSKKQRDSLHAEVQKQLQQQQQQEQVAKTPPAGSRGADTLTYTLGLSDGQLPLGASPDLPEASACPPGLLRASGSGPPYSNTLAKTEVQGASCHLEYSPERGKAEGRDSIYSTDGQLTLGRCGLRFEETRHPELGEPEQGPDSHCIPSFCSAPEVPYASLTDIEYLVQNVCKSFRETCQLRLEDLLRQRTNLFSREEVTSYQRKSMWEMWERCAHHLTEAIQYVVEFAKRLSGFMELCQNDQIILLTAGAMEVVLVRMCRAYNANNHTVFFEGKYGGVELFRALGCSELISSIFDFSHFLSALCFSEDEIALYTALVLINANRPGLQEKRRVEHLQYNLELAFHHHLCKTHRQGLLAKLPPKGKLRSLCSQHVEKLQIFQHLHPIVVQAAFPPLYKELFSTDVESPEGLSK
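Stably transfected Drosophila Schneider cells are the test system, with ROR gamma fused to Gal4 and luciferase under UAS control; luminescence is read after 20 hr of 700 uM copper sulfate induction at ambient temperature.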
Gal4-VP16 FLuc = Gal4-VP16 reporter inhibition counter-screen; hit rate 3.5% among 310,000; Potency, µM (doses to about 53.6 µM), most hits filed as inhibitors; Drosophila S2 Gal4-VP16 UAS-luciferase, luminescence, 20 h;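 also: Gal4-VP16 expression switched on by copper sulfate through the metallothionein promoter; nearly all actives have a fitted effect of over 50% in size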
CBFb-RUNX1 inh = inhibitors of human CBF-beta and RUNX1 interaction; 230,000 tested, under 10 active; Q01196+Q13951; AlphaScreen CBFb-His/RUNX1-biotin binding, biochemical; Potency, µM (doses to about 59.8 µM), actives largely listed as inhibitors
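Compounds were screened at multiple concentrations against a preformed CBF-beta(His)/RUNX1(biotin) complex (30 nM of each) for 15 min at room temperature, followed by 90 min with nickel and streptavidin beads and AlphaScreen reading.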
MBNL1-CUG inh = inhibitors of human MBNL1 binding to CUG repeat RNA; Q9NR56; TR-FRET MBNL1-His/biotin-(CUG)12 binding, 665/545 ratio; Potency, µM (doses to about 57.5 µM), actives largely listed as inhibitors; hit rate 0.036% among 280,000; AID 2675; active = well fitted inhibition curve with a large enough effect in the signal ratio, with a control signal flat, not every such curve was filed as active; inconclusive = small, poorly fitted or top-dose-only effect, or effect the other way, or a change in a side signal; inactive = no such curve, though single readings can be large or run the other way; the % refers to the signal ratio
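Compounds (final 92 nM to 58 uM) are added to His-tagged MBNL1 and biotin-(CUG)12, then terbium anti-His antibody and streptavidin-XL665 (5 nM final). After 60 min at room temperature, the 665/545 nm ratio is read.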
CtBP-E1A blk = blocks the CtBP interaction with E1A | AlphaScreen GST-E1A/His-CtBP binding, 1536-well; active compounds read low | activity change, % (no concentration beside the values) | hit rate 0.49% among 340,000 | AID 651724; in the data active = activity change below about -65%; inconclusive = mostly about -30% to -63%
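GST-E1A and His-tagged CtBP (125 nM each as 5X stock) were preincubated with pin-transferred compound for 2 h at 37 °C in the dark, then glutathione donor and nickel acceptor beads were added for 1 h before AlphaScreen reading.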
Six1-Eya2 inh = blocks human Six1 binding to Eya2 | Q15475+O00167 | hit rate 0.56% among 360,000 | AlphaScreen GST-Six1/His-Eya2 binding, biochemical; active compounds read low | AID 651725 | activity change, % (concentration not given with the values); in the data active = activity change below about -65%; inconclusive = mostly about -30% to -63%
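AlphaScreen with GST-Six1 and His-Eya2 (5X mix: 250 nM and 500 nM), glutathione donor and nickel acceptor beads; buffer 50 mM Tris pH 8.0, 300 mM NaCl, 1 mM TCEP; 1 h at 37 C in the dark.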
A number is an active result; [ ] = dose if it differs, or a comment. Shown are actives, neighbours in structure and some others; about 5.5% of the full set was active somewhere. Unless noted, calls follow the shape of the dose curve; as a rule, active = well fitted curve in the direction sought with a large enough effect; inconclusive = small, poorly fitted or top-dose-only effect, or another doubt; inactive = no such curve, though single readings can be large; an effect the other way counts as inactive or inconclusive.

COc1ccc(Cl)cc1NS(=O)(=O)N1CCOCC1 was read as RORgamma inh inactive, Gal4-VP16 FLuc inactive, MBNL1-CUG inh inactive, CtBP-E1A blk inactive and Six1-Eya2 inh inactive.
Screening Cc1ccc(S(=O)(=O)/N=C2/C=C(Sc3ncn[nH]3)C(=O)c3ccccc32)c(C)c1 returned RORgamma inh 11µM, Gal4-VP16 FLuc 5µM and CBFb-RUNX1 inh inactive.
O=C(CC1SC2=NCCN2C1=O)Nc1ccccc1 (centres undefined) was read as RORgamma inh inactive, Gal4-VP16 FLuc inactive, CBFb-RUNX1 inh inactive, MBNL1-CUG inh inactive, CtBP-E1A blk inactive and Six1-Eya2 inh inactive.
`CC(Cc1cccs1)NC(=O)Nc1ccc(F)cc1` (centres undefined) gave RORgamma inh inactive, Gal4-VP16 FLuc inactive, CBFb-RUNX1 inh inactive, MBNL1-CUG inh inactive, CtBP-E1A blk inactive and Six1-Eya2 inh inactive.
O=C(NC(=S)Nc1ccccc1N1CCOCC1)c1ccc(-c2cc(Cl)ccc2Cl)o1 was read as RORgamma inh 0.891µM, Gal4-VP16 FLuc 2.51µM, CBFb-RUNX1 inh inactive, MBNL1-CUG inh inconclusive, CtBP-E1A blk inactive and Six1-Eya2 inh inactive.
For CCOc1ccc2nc(S(=O)(=O)NC(=O)C3(C)CCN3C(=O)CCc3cccs3)sc2c1 (centres undefined) the results were CtBP-E1A blk inactive and Six1-Eya2 inh inactive.
Screening CCc1ccc(CN(C)C(=O)c2cc(COc3cc(C)c(Cl)c(C)c3)on2)nc1 returned RORgamma inh inactive, Gal4-VP16 FLuc inactive, MBNL1-CUG inh inactive, CtBP-E1A blk inactive and Six1-Eya2 inh inactive.
Screening S=c1[nH]nc(CSc2nc3ccccc3s2)n1C1CCCCC1 returned RORgamma inh 0.2µM, Gal4-VP16 FLuc 1.3µM, CBFb-RUNX1 inh inactive, MBNL1-CUG inh inactive, CtBP-E1A blk inactive and Six1-Eya2 inh inactive.
For C[C@H]1[C@H](C)CC[C@]2(C(=O)O)CC[C@]3(C)C(=CCC4[C@@]5(C)CC[C@H](O)C(C)(C)[C@@H]5CC[C@]43C)[C@H]12 (some centres undefined) the results were CBFb-RUNX1 inh inactive.
`CCOc1ccccc1NC(=O)COC(=O)/C=C/c1cccs1` gave CtBP-E1A blk inactive and Six1-Eya2 inh inactive.
`COc1ccccc1-n1cc(-c2ccc(Br)cc2)[nH]c1=S` gave RORgamma inh 4.5µM, Gal4-VP16 FLuc 10µM, MBNL1-CUG inh inactive, CtBP-E1A blk inactive and Six1-Eya2 inh inactive.
For COCCN(C(=S)Nc1ccc(C)c(C)c1)C(C)c1ccco1 (centres undefined) the results were RORgamma inh 4.5µM, Gal4-VP16 FLuc inconclusive, CBFb-RUNX1 inh inactive, MBNL1-CUG inh inactive and Six1-Eya2 inh inactive.
CC(C)C[C@H](NC(=O)c1[nH]cnc1C(=O)N[C@@H](C)C(=O)OC(C)(C)C)C(=O)OC(C)(C)C was read as RORgamma inh 6.31µM, Gal4-VP16 FLuc inconclusive, CBFb-RUNX1 inh inactive, MBNL1-CUG inh inactive, CtBP-E1A blk inactive and Six1-Eya2 inh inactive.
Screening C/C(CC(=O)N1CCN(C=O)CC1)=N\NC(=O)c1ccc([N+](=O)[O-])cc1 returned RORgamma inh 8.91µM, Gal4-VP16 FLuc inconclusive, CBFb-RUNX1 inh inactive, MBNL1-CUG inh inactive and Six1-Eya2 inh inactive.
For CN1CCN(NC(=O)c2cc(-c3cccc(Cl)c3)nc3ccccc23)CC1 the results were RORgamma inh inconclusive, Gal4-VP16 FLuc inactive, CBFb-RUNX1 inh inactive, MBNL1-CUG inh inactive, CtBP-E1A blk inactive and Six1-Eya2 inh inactive.
O=C(CNc1ccc2ccccc2c1)NNC1=NCCC1 was read as RORgamma inh 2.8µM, Gal4-VP16 FLuc 4µM, CBFb-RUNX1 inh inactive, MBNL1-CUG inh inactive and Six1-Eya2 inh inactive.
NC(=S)N/N=C/c1cccnc1 was read as RORgamma inh inactive and Gal4-VP16 FLuc inactive.
Screening CC(C)(C)CC(=O)NC(=S)NCc1ccco1 returned RORgamma inh 4.5µM, Gal4-VP16 FLuc inconclusive, CBFb-RUNX1 inh inactive, MBNL1-CUG inh inactive, CtBP-E1A blk inactive and Six1-Eya2 inh inactive.
`Cc1cccc(Cn2c(NCCO)nc3c2c(=O)n(C)c(=O)n3C)c1` gave RORgamma inh inconclusive, Gal4-VP16 FLuc 4.5µM, CBFb-RUNX1 inh inactive, MBNL1-CUG inh inactive, CtBP-E1A blk inactive and Six1-Eya2 inh inactive.
Cc1scc(-c2n[nH]c(=S)n2C(C)c2ccccc2)c1C (centres undefined) was read as RORgamma inh 3.98µM, Gal4-VP16 FLuc 7.08µM, CBFb-RUNX1 inh inactive, MBNL1-CUG inh inactive, CtBP-E1A blk inactive and Six1-Eya2 inh inactive.
COc1ccc(C2=Nn3c(nnc3-c3cc(C)[nH]n3)SC2)cc1 was read as RORgamma inh inactive, Gal4-VP16 FLuc inactive, CBFb-RUNX1 inh inactive, MBNL1-CUG inh inactive, CtBP-E1A blk inconclusive and Six1-Eya2 inh -77.
For CC(=O)N1C[C@H]2CON(C)[C@H]2C[C@H]1c1ccc(-c2ccccc2)cc1 the results were CtBP-E1A blk inactive and Six1-Eya2 inh inactive.
`Cc1onc(-c2ccccc2Cl)c1C(=O)NC(=S)Nc1ccccc1F` gave RORgamma inh 5µM, Gal4-VP16 FLuc inconclusive, CBFb-RUNX1 inh inactive, MBNL1-CUG inh inactive and Six1-Eya2 inh inactive.
Screening CN(C)S(=O)(=O)c1cccc(NC(=S)N/N=C/c2ccc(O)c(O)c2O)c1 returned RORgamma inh inconclusive, Gal4-VP16 FLuc inactive, MBNL1-CUG inh inactive, CtBP-E1A blk -97 and Six1-Eya2 inh -93.
C/C(=N\NC(=O)c1ccccn1)c1ccc(C(=O)O)s1 was read as RORgamma inh inactive, Gal4-VP16 FLuc inactive, CBFb-RUNX1 inh inactive and MBNL1-CUG inh inconclusive.
CCOC(=O)c1cnc(-n2nc(C)cc2C)nc1NC1CCCCC1 was read as RORgamma inh 0.35µM, Gal4-VP16 FLuc 1.1µM, CBFb-RUNX1 inh inactive, MBNL1-CUG inh inactive, CtBP-E1A blk inactive and Six1-Eya2 inh inactive.
For CSc1cc(-c2ccc(Cl)cc2)c(C(=O)NN)s1 the results were RORgamma inh 11µM, Gal4-VP16 FLuc inconclusive, CBFb-RUNX1 inh inactive, MBNL1-CUG inh inactive, CtBP-E1A blk inactive and Six1-Eya2 inh inactive.
`COc1cc(NC(=O)c2ccccc2)c(OC)cc1NC(=O)Cc1ccc(F)cc1` gave RORgamma inh inconclusive, Gal4-VP16 FLuc inactive, MBNL1-CUG inh inactive, CtBP-E1A blk inactive and Six1-Eya2 inh inactive.
CC1=C(C(=O)N(C)C)CC(CC(=O)NCc2cccc3ccccc23)C(=O)N1CCC1=CCCCC1 (centres undefined) was read as CtBP-E1A blk inactive and Six1-Eya2 inh inactive.
Screening O=C(NC(=S)Nc1cccc2ncccc12)c1ccco1 returned RORgamma inh inconclusive, Gal4-VP16 FLuc inactive, CBFb-RUNX1 inh inactive, MBNL1-CUG inh inactive, CtBP-E1A blk inactive and Six1-Eya2 inh inactive.
O=C(CP(=O)(c1ccccc1)c1ccccc1)N/N=C/c1cc(Br)cc(Br)c1O was read as RORgamma inh 1.12µM, Gal4-VP16 FLuc 2.51µM, CBFb-RUNX1 inh inactive, MBNL1-CUG inh inactive, CtBP-E1A blk inactive and Six1-Eya2 inh inactive.

Screening results: PubChem, National Center for Advancing Translational Sciences (NCATS)
